Assay outcomes as filed in PubChem BioAssay.
p47phox inh = p47phox (human) inhibition; actives 0.53% (n = 220,000); inhibition, % at 24.7 µM; p47phox/p22phox peptide binding, fluorescence polarization, 2 h; P14598; AID 1274
eIF4E 4G PPI = inhibitors of eIF4E and eIF4G interaction in translation initiation. P63073+Q04637. TR-FRET eIF4E-eIF4GI(517-606) binding, 2 h. inhibition, % at 21.7 µM. actives 0.37% (n = 220,000)
Mcl1 Bid PPI = Mcl-1/Bid interaction inhibition. Q07820. actives 0.97% (n = 220,000). inhibition, % at 21.7 µM. AID 1021. TR-FRET Mcl-1/Bid-Dy647 peptide binding, 1536-well;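 active = compounds that cut the binding signal by more than half at the single screening dose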;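 also: His-tagged Mcl-1 with europium anti-His antibody binding Bid BH3 peptide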
Mcl1-Noxa inh = disrupts binding of human Mcl-1 to Noxa peptide; TR-FRET Mcl-1/Noxa peptide binding, 2 h; inhibition, % at 21.7 µM; actives 1.5% (n = 220,000); AID 1022;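 active = compounds that cut the protein-peptide binding signal by more than 50% relative to plate controls in a single-dose test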;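 also: His-tagged Mcl-1 with rhodamine Noxa BH3 peptide and terbium anti-His antibody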
Bim-Mcl-1 = human Bim-Mcl-1 interaction inhibition. Q07820. inhibition, % at 10 µM. Bead-based flow cytometry, Bim peptide-Mcl-1 binding. actives 0.1% (n = 190,000); in the data active = inhibition above about 40%
14-3-3 Bad PPI = disrupts binding of bovine 14-3-3 zeta to phospho-Bad peptide; P63103; TR-FRET 14-3-3zeta/Dy647-pBad peptide displacement, 1 h; inhibition, % at 21.7 µM; actives 0.71% (n = 220,000);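 active = inhibition above about 70%, limit read from the data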
A number is an active result; . = inactive; / = no result given; + = active, no number; ! = not confirmed by another sample; [ ] = remark or other dose. Sampled rows, rich in hits. Any-hit rate of the full collection: about 3.4%.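 The calls were made as follows, unless noted: active = inhibition above about 30% (limit read from the data); inactive = the rest.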

SMILES	p47phox inh	eIF4E 4G PPI	Mcl1 Bid PPI	Mcl1-Noxa inh	Bim-Mcl-1	14-3-3 Bad PPI
CCOC(=O)c1nn(-c2ccc(OC)cc2)c(=O)c2c(N)scc12	.	.	.	.	.	.
O=C(CCC1CCCN(C(=O)CCC(F)(F)F)C1)NCc1ccc(F)c(F)c1 (stereo not given)	.	.	.	52.6	.	.
CC1=CC(C)(C)Nc2ccc(Cc3ccc4c(c3)C(C)=CC(C)(C)N4)cc21	.	.	.	.	/	.
Cn1c(-c2ccc(Br)cc2)cnc1NCc1cccnc1	.	.	.	.	.	79.0
O=C(O)CSCC(=O)N1CCN(S(=O)(=O)c2cc(Cl)cc(Cl)c2)CC1	.	.	.	.	/	.
COc1ccc(-n2c3c(c(=O)[nH]c2=O)C(NC(C)=O)(C(F)(F)F)C(=O)N3)cc1 (stereo not given)	.	.	.	.	.	.
O=C1/C(=C/c2ccco2)SC(=S)N1c1cccnc1	.	55.2	.	94.1	/	85.0
O=C(O)CSc1cc(C(=O)c2ccccc2O)cn2c(=O)c3c(-c4ccccc4)csc3nc12	.	.	.	86	.	.
COC(=O)C(C)(C)ONC(=O)Nc1ccccc1[N+](=O)[O-]	.	.	.	.	.	.
c1ccc(-c2nc(N3CCN(c4ccccc4)CC3)nc(-n3ccnc3)n2)cc1	58	.	.	.	.	.
Cc1cc(C)nc(-n2ncc3c2CC(c2cccc(Cl)c2)CC3=O)n1 (stereo not given)	.	.	.	.	.	.
CC(=O)c1cccc(NC(=O)N2CCC(NC(=O)C34CC5CC(CC(C5)C3)C4)CC2)c1	.	.	.	.	.	.
COc1ccc(OC)c(CNc2ccc(F)c(Cl)c2)c1	.	.	.	.	.	79.4
COc1cc(-c2ncc3ccccn23)cc(OC)c1OC	.	.	.	.	.	72.8
O=C(COC(=O)c1ccccc1Oc1ccccc1)NCc1ccco1	.	.	.	52	.	.
COc1cc(/C=C2\SC(c3ccc(C)cc3)=NC2=O)cc(OC)c1O	.	.	.	51	.	.
CCCNC(=O)CCCCn1c(=S)[nH]c2c([nH]c3ccc(OC)cc32)c1=O	.	.	.	.	.	.
CN=c1scc(-c2cccs2)n1/N=C/c1ccc(O)c(O)c1O	.	.	.	107.5	.	.
Cc1onc(-c2ccccc2)c1NC(=O)N(CCC#N)Cc1ccccc1	.	.	.	.	/	.
O=C(c1cccs1)N1CCN(Cc2ccccc2)CC1	.	.	.	.	.	.
CCOc1nc(OCC)c2cnn(C)c2n1	.	.	.	.	/	.
Cc1ccc(C(=O)Nc2nc(-c3ccccn3)cs2)o1	.	.	.	.	/	.
CC(=O)Nc1ccc(C(=O)Nc2cccc(-c3cnc4ccccc4n3)c2)cc1	33	36	.	76	.	81
O=C(/C=C/c1ccc(-c2ccccc2[N+](=O)[O-])o1)c1ccco1	.	.	.	66	.	.
O=C(CN1CCN(C(=O)c2ccco2)CC1)Nc1c2c(nc3c1CCC3)CCCC2	.	.	50.5	.	.	.
SMILES	p47phox inh	eIF4E 4G PPI	Mcl1 Bid PPI	Mcl1-Noxa inh	Bim-Mcl-1	14-3-3 Bad PPI
CCN(c1ccccc1)S(=O)(=O)c1ccc2[nH]cc(C(=O)N3CCOCC3)c(=O)c2c1	.	.	57.4	.	.	.
COc1ccc(OC)c(/C=N/c2oc(-c3ccco3)c(-c3ccco3)c2C#N)c1	.	.	.	77	.	.
NS(=O)(=O)c1cc(C(=O)OCC(=O)Nc2ccc(N3CCCCC3)cc2)ccc1Cl	.	.	.	.	/	.
CC1=NN(c2ccc(Br)cc2)C(=O)/C1=C/c1cccs1	/	/	/	/	.	/
COc1cccc(CCc2nnc(CCC(=O)NC(C)Cc3cccs3)o2)c1 (stereo not given)	.	.	.	.	/	.
Cc1cc(C)cc(NS(=O)(=O)c2ccc3[nH]cc(C(=O)NCc4ccco4)c(=O)c3c2)c1	.	.	.	.	.	.
O=c1oc2c3c4c(cc2s1)CCCN4CCC3	.	.	.	51	.	.
Cc1cccc(-n2nnc3c(=O)n(Cc4ccccn4)cnc32)c1	.	.	.	.	.	.
COc1ccc(N=Cc2c(O)n(-c3ccc(OC)cc3)c(=O)c3ccccc23)cc1	33	.	.	.	.	75
COC(=O)c1nc(NC2=NCCCCC2)n[nH]1	.	.	.	.	.	.
CN(C)c1ncc(C2=C(Cl)C(=O)C(N3CCCC3)=C(Cl)C2=O)s1	.	53[fluorescence artefact?]	61	112	85	79[fluorescence artefact?]
CCOC(=O)c1c(C)oc2c1c(CN1CCN(CCO)CC1)c(O)c1ccccc12	38	.	56	95	.	.
COC(=O)c1[nH]c2ccccc2c1NC(=O)c1c(F)cccc1F	.	.	.	.	/	.
Nc1nonc1N/N=C/c1c(O)ccc2ccccc12	.	.	.	51	.	.
Cc1ccc(NC(=O)CN2C(=O)S/C(=C\c3ccc(-c4cccc(C(=O)O)c4C)o3)C2=O)cc1C	.	58	.	79	.	87
COc1ccc(C(Nc2ccc(S(=O)(=O)NCC3CCCO3)cc2)C(=O)NC(C)(C)C)cc1OC (stereo not given)	.	.	.	.	.	.
Cc1nc(NC(=O)CN2CCC(O)(c3ccc(F)cc3)CC2)sc1C	.	.	.	.	/	.
CCOc1ccc(N2Nc3n[nH]c(N)c3N2)cc1	.	.	.	.	.	.
O=C(Nc1ccc(F)cc1)c1ccc(-n2ccnc2)nc1	.	.	.	.	.	86.4
O=C(CCN1C(=O)c2cccc3cccc(c23)C1=O)NCc1ccco1	.	.	.	.	.	.
CC(C)c1nnc(NC(=O)c2ccc(N3C(=O)CCC3=O)cc2)s1	.	.	.	.	.	.
Cc1nc2ccccc2n1C(=O)c1ccccc1[N+](=O)[O-]	.	.	52	.	.	.
Cn1cccc1-c1cc(C(=O)N/N=C/c2cccc(O)c2)[nH]n1	.	.	.	.	.	.
CCOC(=O)c1c(C)oc2c1c(CN1CCN(C(=O)OCC)CC1)c(O)c1ccccc12	.	.	62	98	.	.
CCOC(=O)c1sc2nc3c(SCC(=O)O)cc(C(=O)c4cc(F)ccc4O)cn3c(=O)c2c1C	.	.	.	86	.	.
SMILES	p47phox inh	eIF4E 4G PPI	Mcl1 Bid PPI	Mcl1-Noxa inh	Bim-Mcl-1	14-3-3 Bad PPI
CNC(=O)C(=O)NCCN1CCN(C(=O)c2ccc([N+](=O)[O-])cc2)CC1	.	.	91	.	.	.
CN1CCN(CC(=O)N2CCn3c4c(c5cc(C6CCCCC6)ccc53)CCCC42)CC1 (stereo not given)	31.4	.	.	.	.	.
Cc1ccc(-n2c(=O)c3sccc3n(CC(=O)N3CCCC3)c2=O)cc1	.	.	.	.	.	.
CCOc1ccc(CCNC(=O)c2cc3c(C)nccc3[nH]c2=O)cc1OCC	.	.	.	.	.	.
Cn1c(=O)c2c(nc(Cl)n2CC(=O)N2CCCCC2)n(C)c1=O	.	.	.	.	.	.
COCCN1Cc2cccc(C(=O)NC(C)CCc3ccco3)c2C1=O (stereo not given)	.	.	.	.	.	.
Cc1cccc(Cn2c(C(C)O)nc3ccccc32)c1 (stereo not given)	.	.	.	.	.	.
CC1(C(=O)N(CC(=O)NC2CCCC2)Cc2ccco2)CC(=O)N=C2C=CC=CN21 (stereo not given)	.	.	.	.	41	.
O=C(NCc1ccccc1)C1COc2ccccc2O1 (stereo not given)	.	.	.	.	.	.
